Test results taken from PubChem BioAssay AID686979 (National Center for Advancing Translational Sciences (NCATS), 2013).
Among all 420,000 compounds or so, about 50,000 (12%) were called active. Entries that show only a call come without a potency. Another 26% or so got no clear call; they are omitted. Calls follow the shape of the dose curve; as a rule, active = well fitted inhibition curve with a large enough effect; inconclusive = small, poorly fitted or top-dose-only effect; inactive = flat fitted curve, though single readings scatter. The full list was thinned out, with actives kept by preference.

Assay: qHTS for Inhibitors of human tyrosyl-DNA phosphodiesterase 1 (TDP1): qHTS in cells in presence of CPT; also: nearly all actives have a fitted effect of over 55% in size
Conditions: chicken DT40 Tdp1-/-;hTDP1 cells + 20 nM CPT, ATP luminescence, 48 h; series mostly up to 46.2 µM
How it was run: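 Chicken DT40 Tdp1-/- cells stably complemented with human TDP1 were seeded at 400 cells/well in medium containing 20 nM camptothecin, exposed to pin-transferred compounds, and grown at 37 °C for at least 48 hr. Viability was read as ATP luminescence.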
Potency is read from the fitted curve at half-maximal effect.

| SMILES | Potency |
| --- | --- |
| CC1CC(C)CN(S(=O)(=O)c2ccc(C(=O)NN3CCOCC3)cc2)C1 (stereo not given) | inactive |
| COC(=O)C(=Nc1ccccc1)/C(C(=O)C(=O)N(C)c1ccccc1)=C(\O)c1ccc(Cl)cc1 | inactive |
| Cc1ccc(S(=O)(=O)N2CCCC2CO)cc1 (stereo not given) | inactive |
| CC1=C(C(=O)N(C)C)CC(CC(=O)NCCN2CCOCC2)C(=O)N1Cc1ccccc1 (stereo not given) | inactive |
| O=C(NCC(O)c1nc2ccccc2[nH]1)c1ccc(Br)cc1 (stereo not given) | inactive |
| Cc1ccccc1S(=O)(=O)NC(=O)C1(C)CCN1C(=O)C1(c2ccccc2)CCCC1 (stereo not given) | 14.6 µM (active) |
| NCCCNC(=S)NCCCN(Cc1ccc(Cl)cc1)c1ccc(Br)cn1 | 15.8 µM (active) |
| COc1ccc(-c2onc(C)c2C)cc1S(=O)(=O)NCCc1ccccc1 | 20.6 µM (active) |
| COC(=O)c1ccc(CSc2nncn2N)cc1 | inactive |
| CC1CCN(C(=O)COC(=O)CCC(=O)c2cccs2)CC1 | inactive |
| O=C(O)c1ccc(-n2nc(-c3ccccc3)c3ccccc3c2=O)cc1 | inactive |
| Cc1ccc(-c2cnc(C(O)c3cccc(C)c3C)[nH]2)cc1 (stereo not given) | inactive |
| CN(CC(=O)Nc1ccc(F)c(F)c1F)C(=O)C1CC(=O)N(C2CCCC2)C1 (stereo not given) | inactive |
| CN(C)/C(=N\OC(=O)c1ccccc1)c1nonc1N | inactive |
| CCCCN(C(=O)CSCC(=O)Nc1ccc(OC)cc1)c1c(N)n(CCC)c(=O)[nH]c1=O | inactive |
| CCN1C(=O)/C(=C\N2CCN(c3cccc(Cl)c3)CC2)SC1=S | inactive |
| Cc1cccc(N2CCN(C(=O)/C=C/c3ccco3)CC2)c1C | 16.4 µM (active) |
| O=c1oc2ccccc2c(CNc2ccccc2)c1[N+](=O)[O-] | inactive |

| SMILES | Potency |
| --- | --- |
| COCCCNC(=O)CN1C(=O)CSc2ccc(S(=O)(=O)N3CCOCC3)cc21 | inactive |
| CC1CCN(C(=O)/C(=C\c2ccccc2)NC(=O)c2ccccc2)CC1 | inactive |
| Cc1ccccc1OCC(=O)N(Cc1cccc(F)c1)C1CCS(=O)(=O)C1 (stereo not given) | inactive |
| Cc1cc(-c2ccc(/C=N/n3cnnc3)o2)c([N+](=O)[O-])cc1C | inactive |
| O=C(c1ccc2c(c1)N(Cc1ccc(F)cc1)C(=O)c1ccccc1S2(=O)=O)N1CCN(c2ccccn2)CC1 | 14.6 µM (active) |
| CC(C)Cn1c(=O)c2ccccc2n2c(CCC(=O)NCc3ccccn3)nnc12 | inactive |
| CCN1CCCC1CNC(=O)c1cc2cc(OC)c(OC)cc2[nH]1 (stereo not given) | inactive |
| CC(=O)Nc1ccc(NC(=O)CSc2nnc(COc3ccccc3C)n2CC2CCCO2)cc1 (stereo not given) | inactive |
| CC1CC(C)CN(CCCNC(=O)Cn2ncc3c([nH]c4ccccc43)c2=O)C1 (stereo not given) | inactive |
| CCCCNC1(C#N)CCN(Cc2ccccc2)CC1 | inactive |
| CCOC(=O)NN1C(=O)c2ccccc2NC1c1cccc(O)c1 (stereo not given) | inactive |
| N#Cc1c(NC(=O)CCCl)sc2c1CCCCC2 | 18.4 µM (active) |
| O=C(Oc1cc(OC(=O)c2ccccc2)c2c(c1)OC(c1ccc(OC(=O)c3ccccc3)c(OC(=O)c3ccccc3)c1)[C@@H](OC(=O)c1ccccc1)C2)c1ccccc1 (stereo not given in full) | inactive |
| C=C1C=C(C)n2ncc(C(=O)Nc3ccccc3O)c2N1 | inactive |
| COc1ccc(C(=O)COC(=O)CN2C(=O)C3CC=CCC3C2=O)c(OC)c1 (stereo not given) | inactive |
| CC1CCC(CN2CCN=C2N(C)C)CC1 (stereo not given) | 8.2 µM (active) |
| COc1ccccc1N1CC(C(=O)NCCN2C(=O)S/C(=C\c3cccnc3)C2=O)CC1=O (stereo not given) | inactive |
